# Reference: PubChem BioAssay AID2117 (The Scripps Research Institute Molecular Screening Center, 2009)
# Activity calls are given as the source filed them. No rule for the calls is given here.
# Tested on: VP16
# Test: LXR, FXR and VP16 reporter activity, cell-based, luciferase reporter, ROR modulator project, late-stage follow-up (AID 2117)
# Conditions: cell-based luciferase reporter panel, at 10 µM; fold change: max fold change; inhibition: stronger effect = higher value
compound,measurement,value
O=S(=O)(Nc1ccc(C(O)(C(F)(F)F)C(F)(F)F)cc1)c1cccc2ccccc12,fold change,0.95
same,inhibition,5% (inactive)
CC(C)(C)c1ccc(S(=O)(=O)Nc2ccc(C(O)(C(F)(F)F)C(F)(F)F)cc2)cc1,fold change,0.9
same,inhibition,10% (inactive)
O=S(=O)(Nc1ccc(C(O)(C(F)(F)F)C(F)(F)F)cc1)c1ccc(Cl)c2nonc12,fold change,0.61
same,inhibition,39% (inactive)
COC(=O)c1sccc1S(=O)(=O)Nc1ccc(C(O)(C(F)(F)F)C(F)(F)F)cc1,fold change,0.94
same,inhibition,6%
O=S(=O)(Nc1ccc(C(O)(C(F)(F)F)C(F)(F)F)cc1)c1cccc2cccnc12,fold change,1.03
same,inhibition,0% (inactive)
COc1cccc(S(=O)(=O)Nc2ccc(C(O)(C(F)(F)F)C(F)(F)F)cc2)c1,fold change,0.91
same,inhibition,9% (inactive)
